Results from the supplement of paper PMC11732987, “Enantioselective OTUD7B fragment discovery through chemoproteomics screening and high-throughput optimisation” (Communications Chemistry, 2025).

How the values were obtained:
Test in all cases: log2 ratio of Biotin-Ahx-Ub-VS probe labelling (fragment/DMSO); higher = less target engagement (more negative = stronger competition), active = hit call of the paper (q ≤ 0.05, log2 ratio ≤ -1)
Conditions in all cases: compound concentration: 200 uM; treatment time: 3 h
OTUD6B = biological target: T1, OTUD6B (UniProt Q8N6M0)
T1 sequence (whole entry): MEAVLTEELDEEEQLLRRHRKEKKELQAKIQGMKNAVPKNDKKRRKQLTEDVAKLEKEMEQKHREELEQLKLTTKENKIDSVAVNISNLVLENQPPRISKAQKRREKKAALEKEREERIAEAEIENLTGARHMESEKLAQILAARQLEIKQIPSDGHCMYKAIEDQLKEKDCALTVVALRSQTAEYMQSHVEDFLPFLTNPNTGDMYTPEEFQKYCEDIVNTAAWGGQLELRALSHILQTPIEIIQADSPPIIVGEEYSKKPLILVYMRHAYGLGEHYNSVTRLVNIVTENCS
How it was run: (§1)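 Labelling with Biotin-Ahx-Ub-VS (0.5 µM final, 1 h) followed a 3 h triplicate treatment of HEK293T lysate (495 µg per sample, Tris/CHAPS/IGEPAL buffer with protease inhibitors) with fragment at 200 µM or vehicle. Labelled DUBs were NeutrAvidin-enriched, digested with LysC and trypsin, and run by diaPASEF LC-MS/MS. The values, average log2 fragment/vehicle ratios by unpaired t-test, come from global-median-normalised Spectronaut label-free quantities. Proteins with ≥2 unique peptides were used.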

OTUD7B = biological target: T2, OTUD7B (UniProt Q6GQQ9)
T2 sequence (whole entry): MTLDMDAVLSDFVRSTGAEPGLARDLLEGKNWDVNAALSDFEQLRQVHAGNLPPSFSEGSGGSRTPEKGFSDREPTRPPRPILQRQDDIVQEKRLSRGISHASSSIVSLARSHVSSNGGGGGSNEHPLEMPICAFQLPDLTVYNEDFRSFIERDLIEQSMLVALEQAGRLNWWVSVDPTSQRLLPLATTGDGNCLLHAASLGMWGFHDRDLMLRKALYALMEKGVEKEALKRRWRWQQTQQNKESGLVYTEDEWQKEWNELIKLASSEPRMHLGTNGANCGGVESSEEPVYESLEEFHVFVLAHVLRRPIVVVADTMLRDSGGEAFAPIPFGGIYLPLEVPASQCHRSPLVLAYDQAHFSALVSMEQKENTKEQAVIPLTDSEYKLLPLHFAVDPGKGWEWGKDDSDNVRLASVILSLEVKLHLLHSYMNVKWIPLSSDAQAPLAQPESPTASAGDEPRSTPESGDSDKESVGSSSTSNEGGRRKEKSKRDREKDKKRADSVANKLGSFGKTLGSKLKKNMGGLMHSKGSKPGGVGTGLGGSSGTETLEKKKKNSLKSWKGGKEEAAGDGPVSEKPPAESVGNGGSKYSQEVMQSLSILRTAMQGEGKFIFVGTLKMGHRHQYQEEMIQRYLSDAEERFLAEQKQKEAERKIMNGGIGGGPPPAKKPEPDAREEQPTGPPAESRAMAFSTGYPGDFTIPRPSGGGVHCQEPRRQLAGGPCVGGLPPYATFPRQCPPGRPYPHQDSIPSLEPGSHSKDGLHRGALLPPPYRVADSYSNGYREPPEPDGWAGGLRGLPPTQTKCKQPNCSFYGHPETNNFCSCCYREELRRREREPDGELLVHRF
How it was run: as §1

PRPF8 = PRPF8 (UniProt Q6P2Q9)
How it was run: as §1

PSMD7 = biological target: T3, PSMD7 (UniProt P51665)
T3 sequence (whole entry): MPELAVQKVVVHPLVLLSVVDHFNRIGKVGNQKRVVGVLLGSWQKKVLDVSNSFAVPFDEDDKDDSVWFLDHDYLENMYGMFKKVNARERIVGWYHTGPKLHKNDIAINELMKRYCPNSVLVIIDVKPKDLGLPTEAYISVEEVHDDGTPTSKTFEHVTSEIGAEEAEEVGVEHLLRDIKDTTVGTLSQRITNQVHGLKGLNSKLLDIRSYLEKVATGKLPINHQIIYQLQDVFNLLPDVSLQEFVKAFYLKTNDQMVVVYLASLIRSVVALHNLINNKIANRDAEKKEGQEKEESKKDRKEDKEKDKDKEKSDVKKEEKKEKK
How it was run: as §1

UCHL1 = UCHL1 (UniProt P09936)
Chain of UCHL1 (P09936 whole entry, looked up): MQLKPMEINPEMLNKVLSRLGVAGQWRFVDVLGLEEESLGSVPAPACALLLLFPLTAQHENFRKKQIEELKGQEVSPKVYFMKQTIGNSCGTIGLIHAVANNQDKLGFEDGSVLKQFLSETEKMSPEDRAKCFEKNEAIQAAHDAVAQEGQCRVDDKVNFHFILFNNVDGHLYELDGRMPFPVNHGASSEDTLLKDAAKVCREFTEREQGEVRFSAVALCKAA
How it was run: as §1

UCHL3 = biological target: T4, UCHL3 (UniProt P15374)
T4 sequence (whole entry): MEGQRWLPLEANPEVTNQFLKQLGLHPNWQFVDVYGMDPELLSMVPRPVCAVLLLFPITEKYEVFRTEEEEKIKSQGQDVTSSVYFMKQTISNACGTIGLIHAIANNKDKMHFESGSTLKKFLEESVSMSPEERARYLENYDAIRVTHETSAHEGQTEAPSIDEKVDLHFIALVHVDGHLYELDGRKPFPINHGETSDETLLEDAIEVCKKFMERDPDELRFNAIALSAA
How it was run: as §1

UCHL5 = biological target: T5, UCHL5 (UniProt Q9Y5K5)
T5 sequence (whole entry): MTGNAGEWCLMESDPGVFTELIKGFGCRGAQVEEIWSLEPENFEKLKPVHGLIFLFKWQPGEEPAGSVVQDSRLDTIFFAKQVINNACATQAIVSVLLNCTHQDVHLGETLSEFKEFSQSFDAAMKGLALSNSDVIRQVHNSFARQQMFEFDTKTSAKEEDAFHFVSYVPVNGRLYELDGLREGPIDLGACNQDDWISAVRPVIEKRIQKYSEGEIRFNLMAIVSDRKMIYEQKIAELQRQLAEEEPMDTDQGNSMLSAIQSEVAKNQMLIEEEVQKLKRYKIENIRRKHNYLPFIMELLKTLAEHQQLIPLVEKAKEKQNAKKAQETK
How it was run: as §1

USP10 = USP10 (UniProt Q14694)
Chain of USP10 (Q14694 whole entry): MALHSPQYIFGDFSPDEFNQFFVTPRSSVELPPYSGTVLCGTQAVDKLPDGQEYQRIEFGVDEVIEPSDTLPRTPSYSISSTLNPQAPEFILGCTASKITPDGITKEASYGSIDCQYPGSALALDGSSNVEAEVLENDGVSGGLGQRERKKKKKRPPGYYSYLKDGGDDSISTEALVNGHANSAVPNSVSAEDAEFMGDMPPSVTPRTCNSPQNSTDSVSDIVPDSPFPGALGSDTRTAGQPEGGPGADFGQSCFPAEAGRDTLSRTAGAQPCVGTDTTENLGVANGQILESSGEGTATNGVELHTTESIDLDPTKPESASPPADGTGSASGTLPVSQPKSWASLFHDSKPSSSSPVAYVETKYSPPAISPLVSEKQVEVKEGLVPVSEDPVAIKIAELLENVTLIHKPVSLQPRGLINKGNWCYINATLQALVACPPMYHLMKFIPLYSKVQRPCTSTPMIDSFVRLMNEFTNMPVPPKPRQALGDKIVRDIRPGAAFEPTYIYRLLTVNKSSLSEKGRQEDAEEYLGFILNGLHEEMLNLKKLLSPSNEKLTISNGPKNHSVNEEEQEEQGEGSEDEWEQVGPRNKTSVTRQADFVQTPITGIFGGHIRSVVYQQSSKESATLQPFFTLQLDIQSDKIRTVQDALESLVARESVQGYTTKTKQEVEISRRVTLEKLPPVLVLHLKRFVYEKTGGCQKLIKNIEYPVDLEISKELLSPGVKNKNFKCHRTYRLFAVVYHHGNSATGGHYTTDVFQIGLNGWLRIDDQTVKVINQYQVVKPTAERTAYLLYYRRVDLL
How it was run: as §1

USP15 = biological target: T6, USP15 (UniProt Q9Y4E8)
T6 sequence (whole entry): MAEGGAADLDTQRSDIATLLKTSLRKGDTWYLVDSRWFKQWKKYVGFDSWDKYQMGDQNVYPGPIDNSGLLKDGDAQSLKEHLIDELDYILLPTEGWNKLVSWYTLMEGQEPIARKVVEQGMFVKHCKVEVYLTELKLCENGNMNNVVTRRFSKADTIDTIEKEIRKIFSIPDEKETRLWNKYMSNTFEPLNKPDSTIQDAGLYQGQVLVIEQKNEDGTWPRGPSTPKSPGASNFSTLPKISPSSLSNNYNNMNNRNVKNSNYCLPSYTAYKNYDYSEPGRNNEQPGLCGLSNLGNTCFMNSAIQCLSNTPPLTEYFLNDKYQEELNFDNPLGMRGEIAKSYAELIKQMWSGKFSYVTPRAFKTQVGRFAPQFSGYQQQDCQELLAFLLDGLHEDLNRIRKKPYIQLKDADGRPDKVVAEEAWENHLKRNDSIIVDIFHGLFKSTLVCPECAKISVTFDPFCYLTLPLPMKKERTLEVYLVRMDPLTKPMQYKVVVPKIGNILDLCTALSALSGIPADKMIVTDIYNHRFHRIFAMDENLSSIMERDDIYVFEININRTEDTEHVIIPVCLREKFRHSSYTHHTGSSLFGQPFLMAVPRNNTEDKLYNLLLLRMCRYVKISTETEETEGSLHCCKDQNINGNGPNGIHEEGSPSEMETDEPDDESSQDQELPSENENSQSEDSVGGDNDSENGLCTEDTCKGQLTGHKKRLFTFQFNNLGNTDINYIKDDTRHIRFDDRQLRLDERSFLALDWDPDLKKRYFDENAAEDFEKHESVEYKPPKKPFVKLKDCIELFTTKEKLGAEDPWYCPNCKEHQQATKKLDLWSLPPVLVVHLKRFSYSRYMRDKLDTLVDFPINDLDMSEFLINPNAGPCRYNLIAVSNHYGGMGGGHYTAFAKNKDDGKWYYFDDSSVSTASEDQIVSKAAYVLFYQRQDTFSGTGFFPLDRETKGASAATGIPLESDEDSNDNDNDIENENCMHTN
How it was run: as §1

USP16 = USP16 (UniProt Q9Y5T5)
Chain of USP16 (Q9Y5T5 whole entry, looked up): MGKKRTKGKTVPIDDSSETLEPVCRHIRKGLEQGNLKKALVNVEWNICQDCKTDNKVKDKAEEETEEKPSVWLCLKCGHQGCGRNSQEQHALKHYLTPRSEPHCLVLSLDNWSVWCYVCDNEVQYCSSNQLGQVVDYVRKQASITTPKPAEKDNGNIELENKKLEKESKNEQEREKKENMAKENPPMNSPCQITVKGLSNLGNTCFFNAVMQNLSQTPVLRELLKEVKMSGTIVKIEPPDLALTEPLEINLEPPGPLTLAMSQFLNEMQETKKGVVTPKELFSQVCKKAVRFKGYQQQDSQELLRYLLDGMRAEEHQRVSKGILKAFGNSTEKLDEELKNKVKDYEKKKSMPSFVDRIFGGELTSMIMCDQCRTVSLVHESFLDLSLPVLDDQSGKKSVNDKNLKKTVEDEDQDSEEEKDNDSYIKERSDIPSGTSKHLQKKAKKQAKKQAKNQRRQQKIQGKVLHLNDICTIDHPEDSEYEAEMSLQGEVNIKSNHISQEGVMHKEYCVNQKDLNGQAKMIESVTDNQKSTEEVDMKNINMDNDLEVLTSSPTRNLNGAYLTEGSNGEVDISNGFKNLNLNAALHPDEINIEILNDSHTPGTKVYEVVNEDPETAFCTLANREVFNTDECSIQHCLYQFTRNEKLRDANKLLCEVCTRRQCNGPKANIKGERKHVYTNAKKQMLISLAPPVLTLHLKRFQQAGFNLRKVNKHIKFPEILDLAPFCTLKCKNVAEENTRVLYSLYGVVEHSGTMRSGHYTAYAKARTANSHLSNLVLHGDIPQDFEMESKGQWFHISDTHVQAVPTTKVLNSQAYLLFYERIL
How it was run: as §1

Measured: log2 ratio of Biotin-Ahx-Ub-VS probe labelling

O=C(CCl)NCC1(c2ccccc2)CC1
inactive: OTUD6B -0.042 | OTUD7B -0.82 | PRPF8 -0.155 | PSMD7 -0.151 | UCHL3 0.255 | UCHL5 -0.245 | USP10 0.00549 | USP15 -0.107 | USP16 0.0406
active: UCHL1 -1.22
